{
  "source": "PubChem BioAssay (Tox21)",
  "note": "Inconclusive results are not listed. Values without a mark were called inactive. The source made the active and inactive calls. The call rests on the fitted dose curve; in most records, active means well fitted cell-killing curve with a large enough effect in the repeat runs; inconclusive means weak or mixed curves, or effect the other way; inactive means flat fitted curve, though single readings scatter. On the % scale 0 is the no-effect control and ±100 the full control effect; potency means the concentration at half of the fitted maximal effect.",
  "data": [
    {"experiment": "qHTS RealTime-Glo MT Cell Viability Assay in HEK293 cells - 24 hour (AID 1224886); further: nearly all actives have a fitted effect of over 50% in size; on activity change, negative = cytotoxicity: top concentration of the series differs between compounds", "conditions": "RealTime-Glo luminescence; series mostly up to 76.8 µM; activity change, negative = cytotoxicity: at the top concentration", "excerpt": "National Center for Advancing Translational Sciences [NCATS]\nNIH Chemical Genomics Center [NCGC]\nU.S. Environmental Protection Agency [EPA]\nNational Institutes of Environmental Health Sciences [NIEHS]\nNational Toxicology Program [NTP]\nU.S. Food and Drug Administration [FDA]\nMeasure of cell viability is critical in the cell-base assay. Analysis of cell viability is necessary for the characterization of cell responses to cytotoxic drugs and environmental stress. A RealTime-Glo MT Cell Viability Assay to monitor cell viability in real time of continues cell culture during 40 hours of compound treatment was used to screen Tox21 10K library compounds in Hek293 cells. The RealTime-Glo MT Cell Viability Assay is a nonlytic, homogeneous, bioluminescent method to measure cell viability in real time using a simple, plate-based method. The assay involves adding NanoLuc luciferase and a cell-permeant prosubstrate to cells in culture. Viable cells reduce the proprietary prosubstrate to generate a substrate for NanoLuc luciferase. This substrate diffuses from cells into the surrounding culture medium, where it is rapidly used by the NanoLuc Enzyme to produce a luminescent signal. The signal correlates with the number of viable cells, making the assay well suited for cytotoxicity studies.\nTox21 Assay Protocol Summary:\nThe mixture of Hek293 cell suspension and reagents were dispensed at 600cells/6 ul/well in 1536-well tissue culture treated black solid bottom plates using a Multidrop dispenser. After the assay plates were incubated at a 37 C/5% CO2 incubator for 5 hours, 23 nL of compounds dissolved in DMSO, positive and negative controls was transferred to the assay plate by a pintool work station. The plates were incubated at 37 C for 40 hours. The luminescence intensity were measured at 0h, 8h, 16h, 24h, 32h and 40h time points using ViewLux plate reader during compound treatment.", "values": [
      {"smiles": "COC(=O)[C@@H]1CC2=CC(=O)CC[C@]2(C)[C@@]23O[C@@H]2C[C@@]2(C)[C@@H](CC[C@@]24CCC(=O)O4)[C@H]13", "activity change, negative = cytotoxicity": "1.45% [at 35.3 µM]"},
      {"smiles": "CN1CCCN=C1/C=C/c1cccs1", "activity change, negative = cytotoxicity": "-2.17% [at 35.3 µM]"},
      {"smiles": "C=CC(C)=CCC=C(C)C", "activity change, negative = cytotoxicity": "13.1%"},
      {"smiles": "COc1cc2c(cc1OC)-c1cc(=Nc3c(C)cc(C)cc3C)n(C)c(=O)n1CC2", "activity change, negative = cytotoxicity": "-31.8% [at 35.3 µM]"},
      {"smiles": "CCOC(=O)[C@@H](C)Oc1ccc(Oc2nc3ccc(Cl)cc3o2)cc1", "Potency": "21.9 µM (active)"},
      {"smiles": "O=[N+]([O-])c1cccc(S(=O)(=O)NCCNS(=O)(=O)c2cccc([N+](=O)[O-])c2)c1", "activity change, negative = cytotoxicity": "-6.56% [at 35.3 µM]"},
      {"smiles": "CCCCC(=O)O[C@]1(C(=O)CO)CC[C@H]2[C@@H]3CCC4=CC(=O)CC[C@]4(C)[C@H]3[C@@H](O)C[C@@]21C", "activity change, negative = cytotoxicity": "-24.9% [at 35.3 µM]"},
      {"smiles": "Oc1ccc(Nc2ccccc2)cc1", "Potency": "21.9 µM (active)"},
      {"smiles": "COC(OC)(C(=O)c1ccccc1)c1ccccc1", "activity change, negative = cytotoxicity": "0.0194%"},
      {"smiles": "O=C(CCC1CCN(Cc2ccccc2)CC1)c1ccc2c(c1)NCCCC2", "Potency": "9.52 µM (active)"},
      {"smiles": "C[N+](C)(C)CCOC(N)=O", "activity change, negative = cytotoxicity": "4.77% [at 35.3 µM]"},
      {"smiles": "CCOc1cc(N)c(Cl)cc1C(=O)NCC1CN(Cc2ccc(F)cc2)CCO1", "note": "(stereo not given)", "Potency": "15.1 µM (active)"},
      {"smiles": "O=C(CS)OCCOC(=O)CS", "activity change, negative = cytotoxicity": "7.87%"},
      {"smiles": "O=C(c1ccc(O)cc1)c1ccc(Cl)cc1", "Potency": "22.3 µM (active)"},
      {"smiles": "C[N+]1(C)CCC(=C(c2ccccc2)c2ccccc2)CC1", "activity change, negative = cytotoxicity": "1.84% [at 35.3 µM]"},
      {"smiles": "CN(C)CCOC1=Cc2ccccc2Sc2ccc(Cl)cc21", "activity change, negative = cytotoxicity": "-13.1% [at 35.3 µM]"},
      {"smiles": "O=Cc1c(Cl)cccc1Cl", "activity change, negative = cytotoxicity": "-15.4%"},
      {"smiles": "CCc1nn(CCCN2CCN(c3cccc(Cl)c3)CC2)c(=O)n1CCOc1ccccc1", "Potency": "8.49 µM (active)"},
      {"smiles": "O=C(CCCCCCC(=O)Nc1ccccc1)NO", "Potency": "2.39 µM (active)"},
      {"smiles": "NC(=O)Cn1c(=O)cc(CCN2CCN(c3nccc4sccc34)CC2)c2ccc(F)cc21", "Potency": "49 µM (active)"},
      {"smiles": "N#C[C@@H]1C[C@@H]2C[C@@H]2N1C(=O)[C@@H](N)C12CC3CC(CC(O)(C3)C1)C2", "activity change, negative = cytotoxicity": "12.6% [at 35.3 µM]"},
      {"smiles": "O=C(O)C(Cc1cc(I)c(O)c(I)c1)c1ccccc1", "note": "(stereo not given)", "activity change, negative = cytotoxicity": "-1.7% [at 35.3 µM]"},
      {"smiles": "O=C(O)c1cccnc1C(=O)O", "activity change, negative = cytotoxicity": "1.37%"},
      {"smiles": "C1COCO1", "activity change, negative = cytotoxicity": "-7.4%"},
      {"smiles": "O=C(O)c1ccc(CO)o1", "activity change, negative = cytotoxicity": "0.807%"},
      {"smiles": "CC(C)C(=O)O", "activity change, negative = cytotoxicity": "6.2%"},
      {"smiles": "Cc1cc2nc3ccc(=[N+](C)C)cc-3sc2cc1N", "Potency": "2.68 µM (active)"},
      {"smiles": "CCN(Cc1cccc(S(=O)(=O)O)c1)c1ccc(C(=C2C=CC(=[N+](CC)Cc3cccc(S(=O)(=O)[O-])c3)C=C2)c2ccccc2)cc1", "activity change, negative = cytotoxicity": "6.5% [at 35.3 µM]"},
      {"smiles": "CN1C(=O)CC(C)(c2ccccc2)C1=O", "note": "(stereo not given)", "activity change, negative = cytotoxicity": "-6.93% [at 35.3 µM]"},
      {"smiles": "CCC(=O)Oc1ccc(/C(CC)=C(\\CC)c2ccc(OC(=O)CC)cc2)cc1", "Potency": "21.9 µM (active)"},
      {"smiles": "Cn1c(=O)c2c(ncn2CC(=O)O)n(C)c1=O", "activity change, negative = cytotoxicity": "1.06% [at 35.3 µM]"},
      {"smiles": "ON(Cc1ccccc1)Cc1ccccc1", "activity change, negative = cytotoxicity": "-0.478%"},
      {"smiles": "CCOC(=O)c1ccccc1OC", "activity change, negative = cytotoxicity": "1.56%"},
      {"smiles": "Nc1nccs1", "activity change, negative = cytotoxicity": "-19.5%"},
      {"smiles": "COc1cc2c(N3CCN(C(=O)Nc4ccc(OC(C)C)cc4)CC3)ncnc2cc1OCCCN1CCCCC1", "Potency": "9.52 µM (active)"},
      {"smiles": "C/C=C/C=C/CCCCCCCO", "activity change, negative = cytotoxicity": "-17.9%"},
      {"smiles": "Cc1cc(O)c(C(C)C)cc1Cl", "Potency": "inactive"},
      {"smiles": "CC(C)CCCC(=O)O", "activity change, negative = cytotoxicity": "-13.8%"},
      {"smiles": "NC(=O)N(O)[C@@H]1C=C[C@H](Oc2cccc(Oc3ccc(F)cc3)c2)C1", "Potency": "15.5 µM (active)"},
      {"smiles": "OCC1CC=CCC1", "note": "(stereo not given)", "activity change, negative = cytotoxicity": "0.261%"}
    ]}
  ]
}
